# Test results reported in PubChem BioAssay (Tox21).
# Several values for one entry are separate records, joined by “and”; a condition that tells them apart may be missing. Equal values may be shown once. Unmarked numbers belong to inactive results. Results filed as inconclusive are left out. Where a call stands in place of a potency, no number is given. Activity calls are given as the source filed them. Unless noted, calls follow the shape of the full dose curve.
# Legend:
# [1] = Nuclear factor erythroid 2-related factor 2/antioxidant responsive element (Nrf2/ARE) small molecule agonists: qHTS cell viability counter screen in human keratinocytes (AID 1919968; active = well fitted curve in the direction sought with a large enough effect in the repeat runs; an effect the other way counts as inactive or inconclusive; also: nearly all actives have a fitted effect of over 55% in size; also: potency is read from the fitted curve at half-maximal effect)
# Outline: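 Measured as CellTiter-Fluor fluorescence, this readout tracks cytotoxicity in the same wells as the ARE-luciferase screen. HaCaT reporter cells (1,500/well) received compounds after a 5 h pre-incubation and were exposed for 23 h.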
# [2] = Nuclear factor erythroid 2-related factor 2/antioxidant responsive element (Nrf2/ARE) small molecule agonists: luciferase reporter gene qHTS assay in human keratinocytes (AID 1919969); also: nearly all actives have a fitted effect of over 35% in size; also: potency is read from the fitted curve at half-maximal effect
# [3] = target: Gonadotropin-releasing hormone receptor (Homo sapiens) (UniProt P30968); assay: Human gonadotropin-releasing hormone receptor (GnRHR) small molecule agonists, calcium flux assay in GnRHR-HEK293 cells (AID 1920063); also: nearly all actives have a fitted effect of over 35% in size
# Sequence of Gonadotropin-releasing hormone receptor (Homo sapiens) (P30968 whole entry, looked up): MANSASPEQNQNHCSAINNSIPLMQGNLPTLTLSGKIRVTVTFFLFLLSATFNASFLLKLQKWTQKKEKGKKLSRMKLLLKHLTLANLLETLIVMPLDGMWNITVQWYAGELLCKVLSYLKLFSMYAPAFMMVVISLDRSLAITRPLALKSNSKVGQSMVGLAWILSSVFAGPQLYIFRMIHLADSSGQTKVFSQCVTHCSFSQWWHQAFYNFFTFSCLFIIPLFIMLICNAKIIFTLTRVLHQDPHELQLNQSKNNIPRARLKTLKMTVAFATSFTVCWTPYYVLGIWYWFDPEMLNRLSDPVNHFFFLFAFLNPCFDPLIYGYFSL
# Outline: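 Fluorescence kinetics (480 nm excitation, 540 nm emission; 3 min, 1 s steps) report calcium mobilisation in human GnRHR-HEK293 cells in agonist mode. Dye incubation: 1 h, 37 C.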
# [4] = target: KiSS-1 receptor (Homo sapiens) (UniProt Q969F8); assay: Human kisspeptin (KISS1R) small molecule agonists, calcium flux assay in KISS1R-HEK293 cells (AID 1920064; active = well fitted curve in the direction sought with a large enough effect in the repeat runs; an effect the other way counts as inactive or inconclusive)
# Sequence of KiSS-1 receptor (Homo sapiens) (Q969F8 whole entry, looked up): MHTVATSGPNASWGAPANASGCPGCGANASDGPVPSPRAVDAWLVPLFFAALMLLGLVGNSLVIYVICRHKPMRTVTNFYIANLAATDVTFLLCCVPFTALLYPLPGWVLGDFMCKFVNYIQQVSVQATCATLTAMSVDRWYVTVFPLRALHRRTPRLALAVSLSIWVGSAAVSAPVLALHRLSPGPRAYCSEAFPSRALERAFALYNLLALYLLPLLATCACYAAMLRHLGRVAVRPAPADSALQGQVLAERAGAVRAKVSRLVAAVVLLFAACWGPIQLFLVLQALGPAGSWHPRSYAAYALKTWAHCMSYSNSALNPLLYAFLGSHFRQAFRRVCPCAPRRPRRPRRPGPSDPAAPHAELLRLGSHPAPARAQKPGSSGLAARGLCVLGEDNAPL
# Outline: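 Measures KISS1R agonism through calcium-sensitive dye fluorescence in stably transfected HEK293 cells, read for 3 min after pin-tool compound delivery; 15-point titrations in triplicate.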
# [5] = p53 small molecule agonists, cell-based qHTS assay with human liver microsomes (AID 1963577);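 also: p53 response element beta-lactamase reporter cells with liver microsomes plus NADPH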
# Outline: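 In this qHTS, p53 response-element beta-lactamase cells receive test compound together with a microsome/NADPH activating system (0.5 mg/mL final each) and are incubated 16 h at 37 C before LiveBLAzer fluorescence detection.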
# [6] = p53 small molecule agonists, cell-based qHTS assay with rat liver microsomes (AID 1963578)
# Outline: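 Agonist mode in p53RE-bla reporter cells, with compounds co-incubated 16 h at 37 C alongside 0.5 mg/mL rat liver microsomes and 0.5 mg/mL NADPH (final), followed by a 2 h LiveBLAzer detection step.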
# [7] = p53 small molecule agonists, cell-based qHTS assay with human liver microsomes: qHTS cell viability counter screen (AID 1963579); also: nearly all actives have a fitted effect of over 45% in size
# Outline: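 Metabolically activated exposure: compounds, human liver microsomes and NADPH (0.5 mg/mL final apiece) were added to p53RE-bla cells seeded 5 h earlier, left 16 h at 37 C, and then assessed for viability by CellTiter-Glo luminescence.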
# [8] = p53 small molecule agonists, cell-based qHTS assay with rat liver microsomes: qHTS cell viability counter screen (AID 1963580); also: nearly all actives have a fitted effect of over 45% in size
# Outline: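 Intracellular ATP, by CellTiter-Glo luminescence, defines viability. HCT-116 p53RE-bla cells, 4,000 per well, were compound-treated in the presence of rat liver microsomes and NADPH for 16 h at 37 C.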
# [9] = p53 small molecule agonists, cell-based qHTS assay: qHTS cell viability counter screen (AID 1963581); also: nearly all actives have a fitted effect of over 45% in size
# Outline: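 In the same plates used for the p53 bla reporter, HCT-116 cells given compounds for 16 h at 37 C received CellTiter-Glo; luminescence was recorded 30 min later at room temperature.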
# [10] = p53 small molecule agonists, cell-based qHTS assay (AID 1963582; active = well fitted activation curve with a large enough effect in the signal ratio in the repeat runs, not every such curve was filed as active; the % refers to the signal ratio)
# Outline: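 Compounds are pin-transferred in DMSO onto p53RE-bla cells and incubated 16 h at 37 C. The B/G FRET beta-lactamase substrate is then applied for 2 h at RT and fluorescence recorded.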
# [11] = target: 5-hydroxytryptamine receptor 2A (Homo sapiens) (UniProt P28223); assay: 5-hydroxytryptamine receptor 2A (HTR2A) small molecule antagonists, cell-based qHTS assay (AID 1963586); also: nearly all actives have a fitted effect of over 45% in size
# Sequence of 5-hydroxytryptamine receptor 2A (Homo sapiens) (P28223 whole entry, looked up): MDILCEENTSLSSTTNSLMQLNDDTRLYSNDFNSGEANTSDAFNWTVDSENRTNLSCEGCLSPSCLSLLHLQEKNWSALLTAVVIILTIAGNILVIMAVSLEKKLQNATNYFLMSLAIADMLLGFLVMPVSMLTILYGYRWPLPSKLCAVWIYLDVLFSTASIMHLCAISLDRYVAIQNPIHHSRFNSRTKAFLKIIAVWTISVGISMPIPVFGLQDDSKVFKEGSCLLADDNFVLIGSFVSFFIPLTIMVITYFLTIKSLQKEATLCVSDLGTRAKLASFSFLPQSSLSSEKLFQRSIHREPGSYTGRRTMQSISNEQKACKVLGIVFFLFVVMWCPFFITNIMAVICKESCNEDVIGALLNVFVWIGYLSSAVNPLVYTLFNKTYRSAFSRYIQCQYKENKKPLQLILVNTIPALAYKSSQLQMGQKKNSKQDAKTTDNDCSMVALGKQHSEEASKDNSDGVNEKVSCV
# Outline: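 Antagonist-mode intracellular calcium assay: DOI (4 nM) added after 5 min compound pre-incubation at room temperature to dye-loaded HTR2A-CHO cells. Fluorescence followed for 3 min, sampled every second.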
# [12] = target: 5-hydroxytryptamine receptor 2A (Homo sapiens) (UniProt P28223); assay: 5-hydroxytryptamine receptor 2A (HTR2A) small molecule agonists, cell-based qHTS assay (AID 1963587); also: nearly all actives have a fitted effect of over 30% in size
# Outline: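 Kinetic calcium-flux fluorescence (2 min, 1 sec intervals) after compound addition in agonist mode. HTR2A-CHO cells were cultured 18 h, then dye-loaded 1 h at 37 C.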
# [13] = target: Muscarinic acetylcholine receptor M1 (Homo sapiens) (UniProt P11229); assay: Cholinergic receptor muscarinic 1 (CHRM1) small molecule antagonists, cell-based qHTS assay (AID 1963588); also: nearly all actives have a fitted effect of over 40% in size
# Sequence of Muscarinic acetylcholine receptor M1 (Homo sapiens) (P11229 whole entry, looked up): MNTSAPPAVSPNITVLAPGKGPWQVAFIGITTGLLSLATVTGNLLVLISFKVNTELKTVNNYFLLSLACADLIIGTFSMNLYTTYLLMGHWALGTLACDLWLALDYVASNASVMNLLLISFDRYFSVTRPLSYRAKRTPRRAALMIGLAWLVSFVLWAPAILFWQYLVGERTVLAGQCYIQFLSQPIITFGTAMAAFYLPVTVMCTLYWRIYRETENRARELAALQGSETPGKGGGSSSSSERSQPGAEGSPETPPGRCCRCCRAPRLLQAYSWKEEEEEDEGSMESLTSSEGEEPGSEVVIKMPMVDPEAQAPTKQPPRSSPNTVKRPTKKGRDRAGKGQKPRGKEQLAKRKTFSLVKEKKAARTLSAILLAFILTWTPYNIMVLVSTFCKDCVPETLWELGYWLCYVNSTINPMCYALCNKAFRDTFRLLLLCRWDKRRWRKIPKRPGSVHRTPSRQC
# Outline: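 CHRM1-CHO calcium-flux assay, antagonist mode. Cells were seeded 18 h, dye-loaded 1 h at 37 C and given compound for 5 min at RT, then acetylcholine was added at 50nM. FDSS fluorescence was read 3 min; 15 concentrations, three runs.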
# [14] = target: Muscarinic acetylcholine receptor M1 (Homo sapiens) (UniProt P11229); assay: Cholinergic receptor muscarinic 1 (CHRM1) small molecule agonists, cell-based qHTS assay (AID 1963589); also: nearly all actives have a fitted effect of over 35% in size
# Outline: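 Each compound was tested at 15 concentrations across three independent runs on dye-loaded CHO cells stably expressing human CHRM1, reading intracellular calcium fluorescence kinetically at 1 sec intervals.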
# [15] = cAMP Responsive Elements (CRE) small molecule agonists, cell-based qHTS assay (AID 1963590)
# Outline: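 Cell line: CRE-bla HEK 293T; medium DMEM/10% dialyzed FBS/0.1 mM NEAA/1 mM pyruvate/25 mM HEPES; 3 h compound exposure; beta-lactamase FRET readout after 2 h substrate loading at RT.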
# [16] = target: Beta-2 adrenergic receptor (Homo sapiens) (UniProt P07550); assay: Adrenergic beta2 receptor (ADRB2) small molecule antagonists, cell-based qHTS assay (AID 1963592); also: series mostly up to about 92 µM; nearly all actives have a fitted effect of over 50% in size
# Sequence of Beta-2 adrenergic receptor (Homo sapiens) (P07550 whole entry, looked up): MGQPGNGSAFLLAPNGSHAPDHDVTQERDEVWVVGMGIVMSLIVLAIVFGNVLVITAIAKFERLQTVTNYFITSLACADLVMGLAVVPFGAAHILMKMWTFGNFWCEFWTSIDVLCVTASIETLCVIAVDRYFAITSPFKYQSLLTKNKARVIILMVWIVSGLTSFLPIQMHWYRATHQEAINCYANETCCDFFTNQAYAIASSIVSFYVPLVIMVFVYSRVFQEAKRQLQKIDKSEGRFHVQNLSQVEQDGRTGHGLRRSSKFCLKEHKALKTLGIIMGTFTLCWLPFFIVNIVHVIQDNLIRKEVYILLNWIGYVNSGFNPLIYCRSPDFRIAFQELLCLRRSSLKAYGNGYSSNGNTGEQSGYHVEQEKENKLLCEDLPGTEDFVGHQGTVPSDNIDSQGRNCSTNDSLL
# Outline: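 Cells (CHO, stable ADRB2 overexpression) incubated 18-20hr at 37C; compounds added from DMSO; agonist mix (1nM isoproterenol, 100uM IBMX, 25uM Ro-20-1724) added; 0.5hr RT; d2-cAMP and anti-cAMP-cryptate added; 1hr RT; 665/615 nm read.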
# [17] = target: D(2) dopamine receptor (Homo sapiens) (UniProt P14416); assay: Dopamine D2 receptor (DRD2) small molecule agonists, cell-based qHTS assay (AID 1963594); also: nearly all actives have a fitted effect of over 35% in size
# Sequence of D(2) dopamine receptor (Homo sapiens) (P14416 whole entry, looked up): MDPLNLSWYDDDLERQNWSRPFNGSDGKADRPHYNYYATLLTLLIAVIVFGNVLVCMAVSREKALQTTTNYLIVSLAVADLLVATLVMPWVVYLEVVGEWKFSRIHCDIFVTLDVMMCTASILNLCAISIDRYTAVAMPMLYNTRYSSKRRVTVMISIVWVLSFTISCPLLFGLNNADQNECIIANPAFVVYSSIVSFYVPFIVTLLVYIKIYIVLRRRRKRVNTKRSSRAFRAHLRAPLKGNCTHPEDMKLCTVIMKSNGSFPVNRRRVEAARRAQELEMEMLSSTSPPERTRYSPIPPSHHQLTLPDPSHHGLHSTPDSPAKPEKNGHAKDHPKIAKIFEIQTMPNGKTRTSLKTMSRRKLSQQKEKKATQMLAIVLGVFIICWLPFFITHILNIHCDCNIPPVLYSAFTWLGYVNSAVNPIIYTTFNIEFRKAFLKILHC
# Outline: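 cAMP accumulation in DRD2-HEK293 cells measured by HTRF after 1 h detection; compounds added 10 min before NKH477 (200nM […]) forskolin-analogue stimulation, 30 min at room temperature, with Ro20-1724 present at 0.1 mM final.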
# [18] = target: D(2) dopamine receptor (Homo sapiens) (UniProt P14416); assay: Dopamine D2 receptor (DRD2) small molecule antagonists, cell-based qHTS assay (AID 1963595; active = well fitted inhibition curve with a large enough effect in the signal ratio in the repeat runs, with a control signal flat; the % refers to the signal ratio)
# Outline: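 HTRF cAMP read-out at 665 and 620 nm emission (340 nm excitation). Antagonist mode: compounds were tested against 12 nM quinpirole in DRD2-HEK293 cells, with 200 nM NKH477 raising cAMP and 0.1 mM Ro20-1724 blocking its breakdown.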
# [19] = cAMP Responsive Elements (CRE) small molecule antagonists, cell-based qHTS assay (AID 1963591; active = well fitted inhibition curve with a large enough effect in the signal ratio in the repeat runs, not every such curve was filed as active; the % refers to the signal ratio)
# Outline: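 Inhibition of NKH477-driven (0.25 uM final) CRE-beta-lactamase signal in HEK293T cells, 3 h compound exposure at 37 °C, detected by FRET substrate fluorescence.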
# [20] = target: Beta-2 adrenergic receptor (Homo sapiens) (UniProt P07550); assay: Adrenergic beta2 receptor (ADRB2) small molecule agonists, cell-based qHTS assay (AID 1963593);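 also: CHO cells stably overexpressing human ADRB2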
# Outline: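 CHO cells stably over-expressing ADRB2 were plated overnight at 37C, then dosed with compounds plus a stimulation mix containing 100uM IBMX and 25uM Ro-20-1724 for 0.5hr at room temperature. cAMP was measured by HTRF competition, 1hr.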
smiles,measurement,setting,value
O=C(c1ccc2c(c1)C(=O)OC2=O)c1ccc2c(c1)C(=O)OC2=O,Potency,[1],inactive
same,Potency,[2],inactive
same,Potency,[3],inactive
same,Potency,[4],inactive
same,Potency,[5],inactive
same,Potency,[6],inactive
same,Potency,[7],inactive
same,Potency,[8],inactive
same,Potency,[9],inactive
same,Potency,[10],inactive
same,Potency,[11],inactive
same,Potency,[12],inactive
same,Potency,[13],inactive
same,Potency,[14],inactive
same,Potency,[15],inactive
same,Potency,[16],inactive
same,Potency,[17],inactive
CC(C)OC(=O)CCCCC(=O)OC(C)C,Potency,[1],inactive
same,Potency,[2],inactive
same,Potency,[3],inactive
same,Potency,[4],inactive
same,Potency,[5],inactive
same,Potency,[6],inactive
same,Potency,[7],inactive
same,Potency,[8],inactive
same,Potency,[9],inactive
same,Potency,[10],inactive
same,Potency,[11],inactive
same,Potency,[13],inactive
same,Potency,[14],inactive
same,Potency,[15],inactive
same,Potency,[16],inactive
same,Potency,[17],inactive
same,Potency,[18],inactive
O=C(Nc1ccc([N+](=O)[O-])cc1Cl)c1cc(Cl)ccc1O,Potency,[1],1.93 µM (active) and 291 nM (active)
same,Potency,[2],34.4 µM (active) and 41.1 nM (active)
same,Potency,[3],inactive
same,Potency,[4],inactive
same,Potency,[5],inactive
same,Potency,[6],inactive
same,Potency,[7],inactive
same,Potency,[8],inactive
same,Potency,[11],inactive
same,Potency,[12],inactive
same,"activity, negative = inhibition",[13],-9.19% [at 12.6 µM]
same,Potency,[14],inactive
same,"activity change, negative = inhibition",[16],-7.38% [at 19 µM]
same,Potency,[17],inactive
same,Potency,[18],inactive
BrC1CCC(Br)C(Br)CCC(Br)C(Br)CCC1Br (stereo unspecified),Potency,[1],17.2 µM (active)
same,Potency,[2],9.65 µM (active) and 16.3 µM (active)
same,Potency,[3],inactive
same,Potency,[4],inactive
same,Potency,[5],inactive
same,Potency,[6],inactive
same,Potency,[7],inactive
same,Potency,[8],inactive
same,Potency,[9],inactive
same,Potency,[11],inactive
same,Potency,[12],inactive
same,Potency,[13],inactive
same,Potency,[14],inactive
same,Potency,[19],inactive
same,Potency,[16],inactive
same,Potency,[17],inactive
same,Potency,[18],inactive
CCN[C@H]1CN(CCCOC)S(=O)(=O)c2sc(S(N)(=O)=O)cc21,Potency,[1],inactive
same,Potency,[2],inactive
same,Potency,[3],inactive
same,Potency,[4],inactive
same,Potency,[5],inactive
same,Potency,[6],inactive
same,Potency,[7],inactive
same,Potency,[8],inactive
same,Potency,[9],inactive
same,Potency,[10],inactive
same,Potency,[11],inactive
same,Potency,[12],inactive
same,Potency,[13],inactive
same,Potency,[14],inactive
same,Potency,[15],inactive
same,Potency,[19],inactive
same,Potency,[16],inactive
same,Potency,[20],inactive
same,Potency,[18],inactive
COC(OC)OC,Potency,[1],inactive
same,Potency,[2],inactive
same,Potency,[3],inactive
same,Potency,[4],inactive
same,Potency,[5],inactive
same,Potency,[6],inactive
same,Potency,[7],inactive
same,Potency,[8],inactive
same,Potency,[9],inactive
same,Potency,[10],inactive
same,Potency,[11],inactive
same,Potency,[13],inactive
same,Potency,[14],inactive
same,Potency,[15],inactive
same,Potency,[19],inactive
same,Potency,[16],inactive
same,Potency,[17],inactive
same,Potency,[18],inactive
Cc1ccc(C=O)cc1,Potency,[1],inactive
same,Potency,[2],inactive
same,Potency,[3],inactive
same,Potency,[4],inactive
same,Potency,[5],inactive
same,Potency,[6],inactive
same,Potency,[7],inactive
same,Potency,[8],inactive
same,Potency,[9],inactive
same,Potency,[11],inactive
same,Potency,[12],inactive
same,Potency,[13],inactive
same,Potency,[14],inactive
same,Potency,[15],inactive
same,Potency,[19],inactive
same,Potency,[16],inactive
same,Potency,[17],inactive
same,Potency,[18],inactive
